High-throughput results from PubChem.
PAX8 inh HTS = lowers PAX8-driven luciferase in RMG-I cells | RMG-I TPO-luciferase reporter, SteadyGlo, 24 h | inhibition, % at 12.6 µM | 1.2% of 360,000 active | AID 652154;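 active means mean replicate inhibition at least 60% with every replicate also reaching 60%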;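 further: luciferase light reporting Pax8 driven TPO promoter activity; plate controls were median of neutral control wells for no effect and mitoxantrone controls for full effect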
HIF-2a inh = inhibitors of HIF-2a; 786-0 RCC cells HIF-2a reporter, luciferase luminescence, overnight; inhibition, % at 18.8 µM; AID 624352; 0.72% of 360,000 active;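 active means inhibition of the luminescence signal of 40% or more relative to plate controls, in a single-dose primary screen at 18.75 µM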
EWS-Fli inh = blocks EWS/Fli oncoprotein-driven transcription; A673 NR0B1-luciferase reporter, viability-normalised; inhibition, % at 12.6 µM; 0.67% of 350,000 active; AID 651661;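 active means mean inhibition of at least 50% after viability correction, with every replicate also passing that limit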;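 further: firefly luciferase signal divided by Alamar Blue viability fluorescence both relative to DMSO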
CF NFkB inh = cystic fibrosis NF-kB activation inhibition; KKLEB NF-kB-GFP reporter, PAF-induced, GFP fluorescence overnight; inhibition, % at 5 µM; 0.86% of 360,000 active;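 active means at least 50% inhibition at 5 µM, scaled per plate between neutral and stimulator controls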;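 further: PAF is a Pseudomonas aeruginosa culture filtrate used as stimulus; plate controls were PAF-stimulated DMSO wells for no effect and unstimulated DMSO wells for full effect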
KKLEB tox = reduces viability of KKLEB cystic fibrosis airway cells | KKLEB CF airway cells viability, ATPlite luminescence, overnight; active compounds read low; cells stimulated with P. aeruginosa culture filtrate | activity change (cytotoxicity), % at 5 µM | 0.36% of 360,000 active | AID 602141;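 active means corrected activity change at or below -50% at 5 µM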
CF NFkB conf = confirmation of cystic fibrosis induced NF-kB inhibitors | shares compounds with CF NFkB inh | KKLEB CF airway cells, PAF-induced NF-kB-GFP fluorescence, overnight | inhibition, % at 5 µM | 64% of 1,300 active; in the data active means inhibition above about 40%;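 further: stimulus PAF is a Pseudomonas aeruginosa filtrate and not platelet activating factor; plate controls were DMSO wells with stimulus for no effect and unstimulated DMSO wells for full effect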
* marks the source's active call; other numbers are inactive results; i = inactive; x = not tested or not shown. The list is not random: actives were taken first. Their share in the collection is about 2.1%.

SMILES | PAX8 inh HTS | HIF-2a inh | EWS-Fli inh | CF NFkB inh | KKLEB tox | CF NFkB conf
Cc1ccc(C(=O)/C=C/c2ccc(F)cc2)o1 | -34 | -49 | x | 6 | -17 | x
Cc1ccc(C(=O)c2cncc(Br)c2)cc1 | -59 | -66 | x | 50* | -8 | 62*
CC(=O)N(C)C[C@H]1Oc2ncc(-c3ccc(C#N)cc3)cc2C(=O)N([C@@H](C)CO)C[C@H]1C | x | x | -11 | x | x | x
c1ccc(-c2ncc(CSc3nncn3-c3ccccc3)s2)cc1 | x | -13 | x | -19 | 9 | x
COc1ccc2c(c1OC)C(=O)N1c3ccccc3C(=O)N(c3ccccc3)C21 (stereo not given) | x | -10 | x | 68* | -4 | 97*
COc1ccc2c3c(n(C)c2c1)[C@H](CO)N(C(=O)c1cccnc1)CC31CN(C)C1 | x | x | 3 | x | x | x
Cc1sc2ncnc(N3CCC(C(=O)N(C)CC(=O)Nc4cccc(F)c4)CC3)c2c1C | -4 | 11 | 10 | 40 | -8 | x
CN(C)C(=O)c1cccc(-c2ccc([C@@H]3[C@@H](C#N)N(C(=O)C4CCC4)[C@H]3CO)cc2)c1 | -11 | x | 9 | x | x | x
O=C1NC(=S)N/C1=C\c1cccnc1 | -17 | 18 | -28 | 54* | -2 | 64*
COc1ccc(Cl)cc1NC(=S)NCCc1ccc(S(N)(=O)=O)cc1 | 7 | 13 | 6 | 1 | 8 | x
O=S(=O)(NCC1CCCO1)c1cc(Cl)ccc1Br (stereo not given) | x | 3 | x | -1 | -3 | x
CC(c1ccccc1)N1C(=O)c2ccc(C(=O)Nc3ccc(Br)cc3C(=O)O)cc2C1=O (stereo not given) | 7 | -3 | -1 | 60* | -4 | 44*
COc1ccc(NC(=O)COC(=O)c2c(NC(C)=O)sc(C)c2C)cc1 | -4 | -9 | -10 | 56* | -45 | 24
C=C(C)[C@@H]1CCC2(C(=O)O)CC[C@]3(C)[C@H](CC[C@@H]4[C@@]5(C)CCC(=O)C(C)(C)[C@@H]5CC[C@]43C)[C@@H]12 (stereo not given in full) | -5 | 8 | 5 | 63* | -17 | 64*
COc1cc([C@@H]2c3cc4c(cc3[C@@H](O)[C@H]3COC(=O)[C@H]23)OCO4)cc(OC)c1O[Si](C)(C)C(C)(C)C | 47 | 3 | 1 | 24 | 5 | x
Cc1ccc2nc(SCC(=O)Nc3cc(C(F)(F)F)ccc3N3CCOCC3)[nH]c2c1 | x | 21 | x | 50* | -8 | 78*
COc1cccc(NC(=O)C[C@H]2CC[C@@H]3[C@@H](COc4ccc(NC(=O)C5CCCCC5)cc4C(=O)N3C)O2)c1 | 26 | x | 14 | x | x | x
Cc1ccc(S(=O)(=O)Nc2ccc(N=Nc3ccc(O)cc3)cc2)cc1 | 2 | -4 | 11 | 7 | 4 | x
C=C1C(=O)OC2C=C(CO)CCC=C(CO)CC(OC(=O)C(C)C)C12 (stereo not given) | -6 | 9 | -2 | 87* | -15 | 45*
CCOC(=O)Oc1c(OC)cc(C(=O)O[C@@H]2C[C@@H]3CN4CCc5c([nH]c6cc(OC)ccc56)[C@H]4C[C@@H]3[C@H](C(=O)OC)[C@H]2OC)cc1OC | 75* | 15 | 10 | 77* | 11 | 87*
COc1cccc(C(=O)N2CCCc3ccccc32)c1 | -8 | 5 | x | 54* | -50 | 10
C=C1C(=O)[C@]23C[C@H]1CCC2[C@]1(C)C(=O)CC[C@@](C)(C(=O)O)C1C[C@@H]3O (stereo not given in full) | 65* | 13 | 9 | 71* | -13 | 86*
O=C(Nc1ccc(F)cc1)Nc1ccc(N2CCCC2)c(S(=O)(=O)Nc2ccccc2Cl)c1 | 88* | -15 | 9 | 60* | -16 | 71*
COc1ccc(Cc2c(-c3ccco3)nc3c(C)cc(Br)cn23)c(C)c1 | 48 | 1 | 13 | -8 | -1 | x
CCOC(=O)N1CCN(C(=O)CCS(=O)(=O)c2ccc3c(c2)CC(C)N3C(=O)CC)CC1 (stereo not given) | -1 | 5 | x | -18 | 1 | x
COc1ccc(-c2cc(NC=O)c3ncc(-c4ccc(C(C)=O)cc4)n3c2)cc1OC | 53 | 21 | 10 | 50* | -19 | 33
C[C@@H]1CCCCO[C@@H](CN(C)C(=O)Nc2cccc3ccccc23)[C@H](C)CN([C@H](C)CO)C(=O)c2cc(NC(=O)Nc3ccc(F)cc3)ccc2O1 | -55 | x | 7 | x | x | x
